We go through 40 compounds from PubChem BioAssay (Tox21).

Records with an inconclusive call do not appear. A call without a number means that no potency is given here. Active and inactive are the calls of the source. Calls follow the shape of the full dose curve.

The nature of this test: p53 small molecule agonists, cell-based qHTS assay with human liver microsomes (AID 1963577).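 Also: p53 response element beta-lactamase reporter cells with liver microsomes plus NADPH.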 To be noted: HCT-116 p53RE-bla with human liver microsomes, ratio, 16 h; series mostly up to 66 µM. The text has this:
National Center for Advancing Translational Sciences [NCATS]
Division of Preclinical Innovation [DPI]
U.S. Environmental Protection Agency [EPA]
National Institutes of Environmental Health Sciences [NIEHS]
National Toxicology Program [NTP]
U.S. Food and Drug Administration [FDA]
p53, a tumor suppressor protein, is activated following cellular insult, including DNA damage and other cellular stresses. The activation of p53 regulates cell fate by inducing DNA repair, cell cycle arrest, apoptosis, or cellular senescence. The activation of p53, therefore, is a good indicator of DNA damage and other cellular stresses. […] The activation of the reporter gene under culture conditions can be detected by fluorescence intensity.
Tox21 Assay Protocol Summary:
The p53RE-bla cells were dispensed at 4,000cells/3ul/well in 1536-well black-clear bottom plates. After the assay plates were incubated at 37 C, 5% CO2 incubator for 5 hours, 23 nL of compounds dissolved in DMSO, positive controls or DMSO only was transferred to the assay plate. Following compound addition, 3 uL of human liver microsomes (XenoTech, Kansas City, KS) at final concentration of 0.5 mg/mL and 1uL of Beta-Nicotinamide adenine dinucleotide 2-phosphate (NADPH) at final concentration of 0.5 mg/mL were transferred to the assay plate. The plates were incubated at 37 C for 16 hours. 1 uL of LiveBLAzer detection mixture was added to each well and the plates were incubated at room temperature in the dark for 2 h.
For orientation: qHTS replaces the single test concentration by a dilution series.
Take `O=S(=O)(Cl)Cl`: the Potency entry is “inactive”.

For the compound `Oc1ccccc1-c1ccccc1`, the Potency result was “inactive”.

Take `COS(=O)(=O)OC`: the Potency result was “inactive”.

With `N#Cc1cccc(C#N)c1`, the Potency result was “inactive”.

As to `CC1=C2[C@H]3OC(=O)[C@@H](C)[C@@H]3CC[C@@]2(C)C=CC1=O`, the Potency entry was “inactive”.

As for `S=c1[nH]c2ccccc2[nH]1`, the Potency entry is “inactive”.

`Clc1cccc(C(Cl)(Cl)Cl)n1`: the Potency entry is “inactive”.

For `Clc1nc(Cl)nc(Nc2ccccc2Cl)n1`, the Potency entry was “inactive”.

`Clc1ccc(C(Cl)(Cl)Cl)c(Cl)c1`: the Potency entry is “inactive”.

`C=CC(=O)OCC(C)C`: the Potency entry is “inactive”.

Regarding `CCCCCCOC(=O)c1ccccc1C(=O)OCCCCCC`, the Potency result is “inactive”.

As to `O=C=NC1CCCCC1`, the Potency result was “inactive”.

As to `N#Cc1ccccn1`, the Potency result was “inactive”.

Take `C=CCN(CC=C)C(=O)C(Cl)Cl`: the Potency entry was “inactive”.

On to `CCNc1nc(NCC)nc(SC)n1`, for which the Potency result is “inactive”.

Consider `Cn1c(N)nc2c3cccnc3ccc21`, for which the Potency entry was “inactive”.

In the case of `CCCCCCCCCCn1cc[n+](C)c1`, the Potency result was “inactive”.

For the compound `CCC[CH2][Sn]([Cl])([Cl])[CH2]CCC`, the Potency entry is “inactive”.

Consider `CC(C)(C)C(O)(CCc1ccc(Cl)cc1)Cn1cncn1` (stereo not given), for which the Potency result is “inactive”.

Take `C=C(C)C#N`: the Potency entry is “inactive”.

For `CCCC(C)(COC(N)=O)COC(N)=O`, the Potency result is “inactive”.

Consider `CCCCOC(=O)c1ccccc1C(=O)O`, for which the Potency result is “inactive”.

Regarding `CC(C)c1ccc(CO)cc1`, the Potency entry was “inactive”.

Turning to `CCCCCc1cc(O)cc(O)c1`, the Potency entry was “inactive”.

For the compound `COC(=O)Cc1ccccc1`, the Potency result was “inactive”.

In the case of `CCC[N+](=O)[O-]`, the Potency entry was “inactive”.

For `CCN(CC)CCO`, the Potency entry was “inactive”.

As for `C=C(C)CCl`, the Potency result was “inactive”.

As for `CC(C)(C)OOC(C)(C)CCC(C)(C)OOC(C)(C)C`, the Potency result was “inactive”.

For `O=C(NC(=O)c1ccccc1Cl)Nc1ccc(OC(F)(F)F)cc1`, the Potency result was “inactive”.

For the compound `O=C1C(Cl)=C(Cl)C(=O)C(Cl)=C1Cl`, the Potency entry is “inactive”.

For `O=C(NC(=O)c1c(F)cccc1F)Nc1cc(Cl)c(OC(F)(F)C(F)C(F)(F)F)cc1Cl` (stereo not given), the Potency result is “inactive”.

`CCC(=O)c1ccccc1`: the Potency entry was “inactive”.

As for `c1ccc2c(c1)sc1ccccc12`, the Potency result is “inactive”.

As for `N#CSCSC#N`, the Potency result was “inactive”.

For the compound `O=c1[nH]c(=O)[nH]c(=O)[nH]1`, the Potency entry was “inactive”.

Consider `Cc1ccc(C(=O)Cl)cc1`, for which the Potency entry is “inactive”.

As for `O=C1C2(Cl)C3(Cl)C4(Cl)C(Cl)(Cl)C5(Cl)C3(Cl)C1(Cl)C5(Cl)C24Cl` (stereo not given), the Potency result is “inactive”.

For `CN=C=O`, the Potency result was “inactive”.

For `C[C@]12CCC(=O)C=C1CC[C@@H]1[C@@H]2CC[C@]2(C)C(=O)CC[C@@H]12`, the Potency result was “inactive”.
